High-throughput results: PubChem, Broad Institute
MITF TRPM1 HTS: MITF TRPM1 promoter activation in melanoma cells. AID 588334. activation, % at 12.5 µM. 0.75% of 300,000 active. SK-MEL-5 TRPM1-promoter luciferase, 24 h; % of positive control, neutral wells = 0;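 active means mean activation of at least 80% with every replicate also reaching 80%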
esBAF inh: SWI/SNF esBAF complex inhibition; mouse ES cells, Bmi1-luciferase knock-in reporter, 24 h; 100% = twice the neutral-well signal; reporter increase, % at 12.5 µM; 2% of 350,000 active; in the data active means activation above about 40%;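 further: a rise in the Bmi1 reporter signal indicates esBAF inhibition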
Wnt bcat act: activators of Wnt/beta-catenin signaling | Wnt/beta-catenin reporter cell assay, activator, plate reader | AID 743398 | 1.2% of 300,000 active | activation, % at 9.35 µM; in the data active means activation above about 30%, passing the limit was not always enough
HSF-1 act: increases HSF-1 driven luciferase reporter signal. NIH3T3-HGL HSF-1 luciferase reporter, MG132, 8 h; 100% = twice DMSO control signal. activation, % at 9 µM. 1.7% of 300,000 active;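 active means mean replicate activation of at least 50% with a set share of replicates each reaching 50%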
HSF1 inhib: HSF1 inhibition; NIH3T3-HGL HSE-luciferase, MG132-induced, luminescence 8 h; active compounds read low; activity change, negative = inhibition, % at 7.5 µM (by protocol); 0.77% of 300,000 active;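 active means more than half of replicate wells show activity change below -50%, luminescence cut by over half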;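 further: luciferase reports HSF-1 transcriptional activity via heat shock element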
Each line names hits and unclear results; the compound was inactive in the other large screens. In the library only some 3.8% were active in any assay of this set; here they are far more common.

O=C(NCc1cccnc1)C(=O)NCC(c1ccco1)N1CCN(c2ccccc2)CC1 (stereo unspecified)	HSF-1 act 80
COc1cc(/C=C(/C#N)C(=O)Nc2ccccc2)c(Br)cc1OCc1ccc(C(=O)O)cc1	none
Cc1ccc(C(=O)/C=C/NNC(=O)c2ccccc2O)cc1	HSF-1 act 53
CC(C)CCNC(=O)c1ccc2c(SCC(=O)O)c3c(nc2c1)CCCC3	HSF-1 act 62 (no result: esBAF inh, Wnt bcat act)
CN(c1ccccc1)S(=O)(=O)c1nnc(NC(=O)COc2ccccc2F)s1	HSF1 inhib -72
CC(C)(C)/C(O)=C/c1nc2ccccc2oc1=O	none (no result: esBAF inh)
CCc1ccc(N2C(=O)CC(NNc3nc4ccccc4s3)C2=O)cc1 (stereo unspecified)	HSF-1 act 220 (no result: esBAF inh, Wnt bcat act)
CO[C@H](CN(C)S(=O)(=O)c1ccc(C)cc1)[C@@H](C)CN(Cc1ccccc1Cl)[C@H](C)CO	none (no result: MITF TRPM1 HTS, Wnt bcat act, HSF-1 act, HSF1 inhib)
COc1cccc(N2C(=O)CC(NNc3nc4ccccc4s3)C2=O)c1 (stereo unspecified)	HSF-1 act 69 (no result: MITF TRPM1 HTS, esBAF inh)
Clc1ccc(Cc2nc(-c3ccncc3)no2)cc1	none (no result: esBAF inh, HSF-1 act, HSF1 inhib)
CCOc1ccccc1/C=C/c1onc(C)c1S(=O)(=O)N1CCC(C(=O)N(CC)CC)CC1	HSF1 inhib -59.9
CNC(=O)C[C@H]1CC[C@H]2[C@H](COc3ccc(NC(=O)Cc4cccs4)cc3C(=O)N2C)O1	none (no result: MITF TRPM1 HTS, Wnt bcat act, HSF-1 act, HSF1 inhib)
Cc1cc2nc(-c3ccc(SCc4ccccn4)nc3)[nH]c2cc1C	esBAF inh 64.0, Wnt bcat act inconclusive
Nc1nc(CSc2n[nH]c(-c3ccccc3)n2)nc(Nc2ccccc2)n1	none (no result: esBAF inh, Wnt bcat act)
C[C@H](NC(=O)N(C)C[C@@H]1OCc2ccccc2-c2c(n(C)c3ccccc23)C(=O)N([C@@H](C)CO)C[C@@H]1C)c1ccccc1	none (no result: MITF TRPM1 HTS, Wnt bcat act, HSF-1 act, HSF1 inhib)
Nc1nc(NC(=O)C(Cl)(Cl)Cl)nn1-c1ccccc1	HSF1 inhib -76.8
C[C@H]1CCCCO[C@H](CN(C)C(=O)CCC(F)(F)F)[C@@H](C)CN([C@@H](C)CO)C(=O)c2cc(NC(=O)c3ccccc3)ccc2O1	none (no result: MITF TRPM1 HTS, Wnt bcat act, HSF-1 act, HSF1 inhib)
CN(NC1OC(=O)c2ccccc21)c1ccc(C(F)(F)F)cc1[N+](=O)[O-] (stereo unspecified)	HSF1 inhib -59 (no result: MITF TRPM1 HTS, esBAF inh)
O=C(Cn1nc(-c2ccccc2)ccc1=O)NCC1CCCO1 (stereo unspecified)	none
COc1ccccc1CNC(=O)c1ccc(NS(C)(=O)=O)cc1	none
CCNC(=O)[C@@H]1[C@@H](CO)[C@@H]2Cn3c(ccc(-c4ccccc4F)c3=O)[C@H]1N2CC	none (no result: MITF TRPM1 HTS, Wnt bcat act, HSF-1 act, HSF1 inhib)
O=C(NCc1cccs1)c1cc(-c2ccccc2)on1	MITF TRPM1 HTS 99 (no result: Wnt bcat act)
CCCN1C[C@H](C)[C@@H](OC)CN(C)C(=O)c2ccc(NC(=O)C3CCC3)cc2OC[C@@H]1C	none (no result: MITF TRPM1 HTS, Wnt bcat act, HSF-1 act, HSF1 inhib)
O=C(c1ccccc1Sc1ccc([N+](=O)[O-])cc1Cl)N1CCOCC1	none (no result: esBAF inh)
O=C(Nc1ccc(Cl)cc1)N[C@@H]1CC[C@@H](CCn2cc(-c3ccccc3F)nn2)O[C@@H]1CO	none (no result: MITF TRPM1 HTS, Wnt bcat act, HSF-1 act, HSF1 inhib)
COc1ccc(-c2nsc3c(N4CCCC4)ncnc23)cc1	HSF1 inhib -55 (no result: Wnt bcat act)
Cc1cc(/C=C2\SC(=S)N(Cc3ccco3)C2=O)c(C)n1-c1ccccc1	HSF1 inhib -66 (no result: esBAF inh)
O=C(c1ccccc1)N1C[C@H]2[C@@H](c3ccccc31)[C@@H](CO)N2S(=O)(=O)c1ccccc1	none (no result: MITF TRPM1 HTS, Wnt bcat act, HSF-1 act, HSF1 inhib)
COCC#Cc1cnc2c(c1)C(=O)N([C@H](C)CO)C[C@H](C)[C@@H](CN(C)C(=O)c1ccc3c(c1)OCO3)O2	none (no result: MITF TRPM1 HTS, Wnt bcat act, HSF-1 act, HSF1 inhib)
CC(C)NC(=O)N(C)C[C@H]1Oc2ncc(C#CC3(O)CCCC3)cc2C(=O)N([C@@H](C)CO)C[C@@H]1C	none (no result: MITF TRPM1 HTS, Wnt bcat act, HSF-1 act, HSF1 inhib)
CCS(=O)(=O)N1Cc2ccccc2CC1C(=O)Nc1nc2ccccc2s1 (stereo unspecified)	HSF1 inhib -61 (no result: esBAF inh)
C[C@@H]1CCCCO[C@H](CN(C)S(=O)(=O)c2cccs2)[C@H](C)CN([C@H](C)CO)C(=O)c2cc(NS(C)(=O)=O)ccc2O1	none (no result: MITF TRPM1 HTS, Wnt bcat act, HSF-1 act, HSF1 inhib)
COc1ccc(-c2csc3ncnc(N4CCN(c5ccc(OC)cc5)CC4)c23)cc1	none
FC(F)(F)c1cccc(N2CCN(c3ccc4nnc(-c5ccccc5)n4n3)CC2)c1	none (no result: Wnt bcat act)
O=C(NC(=S)Nc1ccccc1Cl)c1ccco1	esBAF inh 58
Cc1ccc(-c2nc(-c3ccncc3)no2)cc1C	Wnt bcat act 39, HSF-1 act 60 (no result: MITF TRPM1 HTS)
COc1ccc(C(=O)NCc2nnc(SCC(=O)N3CCc4ccccc43)n2C2CCCCC2)cc1	none (no result: esBAF inh, Wnt bcat act)
CCOC(=O)c1sc(NC(=O)c2cccs2)cc1C	esBAF inh 65, HSF-1 act inconclusive (no result: Wnt bcat act)
Cc1ccc(S(=O)(=O)N(C)C[C@@H]2OCCCC[C@H](C)Oc3ccc(NC(=O)NC(C)C)cc3C(=O)N([C@@H](C)CO)C[C@@H]2C)cc1	none (no result: MITF TRPM1 HTS, Wnt bcat act, HSF-1 act, HSF1 inhib)
O=C(O)c1ccc(NC(=O)c2cccc(NC(=O)c3cccs3)c2)cc1	none (no result: Wnt bcat act)
